The target in experiment [1] is bovine Gamma-Aminobutyric Acid Type A Receptor BDZ, alpha 1 site (GABARa1), GABRA1 (gene 780973) (UniProt P08219). As to the kind of experiment: NVS_LGIC_bGABARa1: NovaScreen (NVS) Ligand-Gated Ion Channel Assay for bovine Gamma-Aminobutyric Acid Type A Receptor BDZ, alpha 1 site (GABARa1) (AID 2283321). Summed up: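 Bovine cortex membrane preparation, benzodiazepine site on GABA-A alpha1; specific radioligand displacement read after 0.75 h by filtration and scintillation. Screen at 25 uM, then singleton titrations up to 50 uM; DMSO baseline.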
bovine Gamma-Aminobutyric Acid Type A Receptor BDZ, alpha 1 site (GABARa1), GABRA1 (gene 780973), sequence (P08219 whole entry, looked up): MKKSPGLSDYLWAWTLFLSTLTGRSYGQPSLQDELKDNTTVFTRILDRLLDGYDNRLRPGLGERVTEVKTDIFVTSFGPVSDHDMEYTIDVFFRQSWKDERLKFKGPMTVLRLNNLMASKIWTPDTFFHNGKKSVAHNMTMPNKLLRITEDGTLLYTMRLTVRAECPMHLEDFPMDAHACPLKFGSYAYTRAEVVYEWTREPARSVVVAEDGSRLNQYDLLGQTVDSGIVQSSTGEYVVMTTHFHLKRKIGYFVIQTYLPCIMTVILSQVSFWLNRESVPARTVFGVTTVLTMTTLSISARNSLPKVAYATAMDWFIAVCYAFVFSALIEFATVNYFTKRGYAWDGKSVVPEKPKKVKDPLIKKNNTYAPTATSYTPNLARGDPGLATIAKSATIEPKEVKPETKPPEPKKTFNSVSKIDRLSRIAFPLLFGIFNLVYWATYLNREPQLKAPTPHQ

Experiment [2] deals with rat Gamma-Aminobutyric Acid Type A Receptor BDZ, alpha 6 site (GABARa6), Gabra6 (gene 29708) (UniProt P30191). As to the kind of experiment: NVS_LGIC_rGABARa6: NovaScreen (NVS) Ligand-Gated Ion Channel Assay for rat Gamma-Aminobutyric Acid Type A Receptor BDZ, alpha 6 site (GABARa6) (AID 2283339). Put shortly:
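Actives from a 25 uM duplicate screen were retested in concentration series (max 50 uM). Specific radioligand displacement from rat cerebellar membranes was counted by filter-based scintillation at 1 h; DMSO served as baseline.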

In experiment [3] the target is rat Glutamate, AMPA Site (AMPA), Gria1 (gene 50592) (UniProt P19490). The experiment can be described thus: NVS_LGIC_rAMPA: NovaScreen (NVS) Ligand-Gated Ion Channel Assay for rat Glutamate, AMPA Site (AMPA) (AID 2283324). Put shortly: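 Screening at 25 uM in duplicate preceded concentration series reaching 50 uM for qualifying compounds. Radioligand displacement on rat forebrain membranes, 1 h, filter-based scintillation readout; reduced binding relative to DMSO.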
rat Glutamate, AMPA Site (AMPA), Gria1 (gene 50592), sequence (P19490 whole entry, looked up): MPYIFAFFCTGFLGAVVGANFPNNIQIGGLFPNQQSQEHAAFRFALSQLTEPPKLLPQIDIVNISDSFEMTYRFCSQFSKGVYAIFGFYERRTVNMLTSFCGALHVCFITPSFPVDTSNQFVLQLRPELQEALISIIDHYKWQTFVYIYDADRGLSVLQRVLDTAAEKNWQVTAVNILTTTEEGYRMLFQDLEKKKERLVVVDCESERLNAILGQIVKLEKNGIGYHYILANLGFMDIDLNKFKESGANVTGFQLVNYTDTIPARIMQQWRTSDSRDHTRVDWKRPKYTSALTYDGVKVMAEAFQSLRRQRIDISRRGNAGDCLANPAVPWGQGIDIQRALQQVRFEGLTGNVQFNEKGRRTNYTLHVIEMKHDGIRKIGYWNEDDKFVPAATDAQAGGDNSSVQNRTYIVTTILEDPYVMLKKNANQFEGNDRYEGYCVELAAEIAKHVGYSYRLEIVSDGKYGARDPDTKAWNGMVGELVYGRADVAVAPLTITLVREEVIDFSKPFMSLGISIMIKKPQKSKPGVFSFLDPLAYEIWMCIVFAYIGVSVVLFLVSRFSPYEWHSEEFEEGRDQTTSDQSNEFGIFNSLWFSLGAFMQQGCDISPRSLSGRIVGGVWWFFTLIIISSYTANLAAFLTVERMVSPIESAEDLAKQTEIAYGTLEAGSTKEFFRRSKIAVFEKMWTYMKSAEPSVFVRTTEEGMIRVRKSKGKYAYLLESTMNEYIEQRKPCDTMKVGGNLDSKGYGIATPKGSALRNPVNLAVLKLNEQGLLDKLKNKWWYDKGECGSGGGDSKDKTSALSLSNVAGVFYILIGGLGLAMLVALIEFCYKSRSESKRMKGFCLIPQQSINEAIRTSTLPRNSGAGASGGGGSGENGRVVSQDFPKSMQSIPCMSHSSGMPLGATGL

Experiment [4] addresses Voltage-gated inwardly rectifying potassium channel KCNH2 (Homo sapiens) (UniProt Q12809). The experiment can be described thus: NVS_IC_hKhERGCh: NovaScreen (NVS) Ion Channel Assay for human Potassium Channel ERG (KhERGCh) (AID 2283333). Put shortly: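 Membranes from CHO cells expressing human ERG; displacement of radioligand measured by filtration and scintillation after 0.75 h. Single-concentration duplicate screen at 25 uM, then concentration-response for actives; DMSO baseline.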

In experiment [5] the target is bovine Gamma-Aminobutyric Acid Type A Receptor Agonist (GABAR Agonist), GABRA1 (gene 780973) (UniProt P08219). The experiment can be described thus: NVS_LGIC_bGABAR_Agonist: NovaScreen (NVS) Ligand-Gated Ion Channel Assay for bovine Gamma-Aminobutyric Acid Type A Receptor Agonist (GABAR Agonist) (AID 2283338). Summed up: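 Radioligand binding to bovine cerebellar membranes in agonist format, read by filter-based scintillation counting after 1 h. Primary screen in duplicate at 25 uM, with actives followed in concentration series. Gain of signal versus DMSO.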
bovine Gamma-Aminobutyric Acid Type A Receptor Agonist (GABAR Agonist), GABRA1 (gene 780973), sequence (P08219 whole entry, looked up): as the sequence (P08219 whole entry, looked up) above

For the next experiment, the system named is NCBI gene 100848466. As to the kind of experiment: NVS_NR_bPR: NovaScreen (NVS) Nuclear Receptor Binding Assay for bovine Progextron Receptor (PR) (AID 2283343).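 As to AC50: actives lower bound radioligand signal below DMSO meaning displacement of the label.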 Put shortly: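 Competitive radioligand binding with membranes from bovine uterus, scintillation read-out at 18 h post-dose. Compounds first tested in duplicate at 25 uM, then actives in concentration series; loss-of-signal relative to DMSO.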

In experiment [6] the target is rat Oxytocin Receptor (OXT), Oxtr (gene 25342) (UniProt P70536). The experiment can be described thus: NVS_GPCR_rOXT: NovaScreen (NVS) G Protein-Coupled Receptor Assay for rat Oxytocin Receptor (OXT) (AID 2283330). Summed up: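 Binding to rat uterine membrane receptor was followed by scintillation counting of filter-trapped radioligand after 1 h. A 25 uM duplicate single-point screen preceded concentration series with a top of 50 uM. Signal loss was analysed relative to DMSO.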

In experiment [7] the target is human Androgen Receptor (AR), AR (gene 367) (UniProt P10275). The experiment can be described thus: NVS_NR_hAR: NovaScreen (NVS) Nuclear Receptor Binding Assay for human Androgen Receptor (AR) (AID 2283332). Put shortly: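 Radioligand competitive binding, scintillation read-out, in cell-free extract from LnCAP, measured 20 h after dosing. Screened first in duplicate at 25 uM, then concentration series for actives; activity fitted against DMSO.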
human Androgen Receptor (AR), AR (gene 367), sequence (P10275 whole entry, looked up): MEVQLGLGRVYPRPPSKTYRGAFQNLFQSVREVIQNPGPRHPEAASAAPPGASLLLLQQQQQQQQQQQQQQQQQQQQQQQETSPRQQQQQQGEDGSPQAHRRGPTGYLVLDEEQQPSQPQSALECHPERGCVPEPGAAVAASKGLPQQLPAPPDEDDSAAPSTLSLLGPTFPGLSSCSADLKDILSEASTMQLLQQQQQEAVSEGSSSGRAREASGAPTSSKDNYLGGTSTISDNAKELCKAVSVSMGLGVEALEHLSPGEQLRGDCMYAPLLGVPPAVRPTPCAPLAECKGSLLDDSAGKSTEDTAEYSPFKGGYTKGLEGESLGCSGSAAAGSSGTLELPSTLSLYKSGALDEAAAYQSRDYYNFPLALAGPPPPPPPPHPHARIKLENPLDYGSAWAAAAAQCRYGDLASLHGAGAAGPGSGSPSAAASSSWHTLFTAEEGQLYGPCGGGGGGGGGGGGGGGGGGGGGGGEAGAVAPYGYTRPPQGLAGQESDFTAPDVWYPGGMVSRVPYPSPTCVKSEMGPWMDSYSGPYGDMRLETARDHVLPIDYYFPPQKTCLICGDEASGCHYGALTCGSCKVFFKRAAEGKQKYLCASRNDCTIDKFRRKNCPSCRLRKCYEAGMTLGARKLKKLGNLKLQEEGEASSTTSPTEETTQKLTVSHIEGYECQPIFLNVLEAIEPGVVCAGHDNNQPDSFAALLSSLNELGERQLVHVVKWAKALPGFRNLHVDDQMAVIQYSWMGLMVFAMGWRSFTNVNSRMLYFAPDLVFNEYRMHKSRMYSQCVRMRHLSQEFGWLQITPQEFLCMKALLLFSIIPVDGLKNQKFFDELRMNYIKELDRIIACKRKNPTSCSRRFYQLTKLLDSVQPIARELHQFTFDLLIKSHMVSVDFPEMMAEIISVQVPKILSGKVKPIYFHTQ

Experiment [8] deals with human Serotonin, 5-Hydroxytryptamine Receptor 3 (5HT3), HTR3A (gene 3359) (UniProt P46098). As to the kind of experiment: NVS_LGIC_h5HT3: NovaScreen (NVS) Ligand-Gated Ion Channel Assay for human Serotonin, 5-Hydroxytryptamine Receptor 3 (5HT3) (AID 2283325). Summed up: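 Initially tested at 25 uM in duplicate, then up to 50 uM in concentration-response for actives, compounds competed with a radioligand for HEK293-derived human 5-HT3 receptor. Bound counts were measured by filtration and scintillation at 1 h; loss of signal versus DMSO.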

Experiment [9] has as its target rat Gamma-Aminobutyric Acid Type A Receptor, Non-Selective (GABAR-NonSelective), Gabra1 (gene 29705) (UniProt P62813). As to the kind of experiment: NVS_LGIC_rGABAR_NonSelective: NovaScreen (NVS) Ligand-Gated Ion Channel Assay for rat Gamma-Aminobutyric Acid Type A Receptor, Non-Selective (GABAR-NonSelective) (AID 2283326). Summed up:
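Compounds were first screened in duplicate at 25 uM, with actives run as singleton concentration series (max 50 uM). Binding of a radioligand to rat whole-brain GABA-A preparation was measured by filtration and scintillation counting after 1 h, DMSO baseline.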

The target in experiment [10] is human Constitutive Androstane Receptor (CAR), NR1I3 (gene 9970) (UniProt Q14994). As to the kind of experiment: NVS_NR_hCAR_Agonist: NovaScreen (NVS) Nuclear Receptor Binding Assay for human Constitutive Androstane Receptor Agonism (CAR) (AID 2283328). Summed up:
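Actives from a 25 uM duplicate screen were retested in singleton concentration series to 50 uM max. Biochemical TR-FRET assay on extracted CAR protein measured 1 h post-dose, with signal increase over DMSO control.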

Experiment [11] has as its target rat Glutamate, MK-801 Agonist Site (GluNMDA_MK801), Grin1 (gene 24408) (UniProt P35439). The experiment can be described thus: NVS_LGIC_rGluNMDA_MK801_Agonist: NovaScreen (NVS) Ligand-Gated Ion Channel Assay for rat Glutamate, MK-801 Agonist Site (GluNMDA_MK801) (AID 2283340). Summed up:
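Rat forebrain membrane preparation; MK-801-site radioligand binding read by filtration and scintillation after 1.5 h. Single-point 25 uM duplicate screen, followed by singleton concentration series to 50 uM max; DMSO baseline.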

For experiment [12], the target named is rat Glycine Receptor, Strychnine-sensitive (GlyRStrySens), Glra1 (gene 25674) (UniProt P07727). The experiment can be described thus: NVS_LGIC_rGlyRStrySens: NovaScreen (NVS) Ligand-Gated Ion Channel Assay for rat Glycine Receptor, Strychnine-sensitive (GlyRStrySens) (AID 2283341). Put shortly: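 Radioligand displacement on rat spinal cord membranes, 1 hr, filter scintillation read-out. Single-concentration duplicate screen at 25 uM; chemicals meeting threshold (e.g., 30% inhibition) rerun in concentration-response up to 50 uM. Loss of binding fitted versus DMSO.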

For experiment [13], the target named is rat Peripheral-type Benzodiazepine Receptor (PBR), Tspo (gene 24230) (UniProt P16257). The experiment can be described thus: NVS_MP_rPBR: NovaScreen (NVS) Membrane Protein Assay for rat Peripheral-type Benzodiazepine Receptor (PBR) (AID 2283335). Put shortly: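 Single-concentration duplicate screening at 25 uM preceded concentration-series retesting of actives. Binding of a specific radioligand to rat kidney membrane PBR was read by filtration radiodetection after 1 h, with plate-wise positive and negative controls.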
rat Peripheral-type Benzodiazepine Receptor (PBR), Tspo (gene 24230), sequence (P16257 whole entry, looked up): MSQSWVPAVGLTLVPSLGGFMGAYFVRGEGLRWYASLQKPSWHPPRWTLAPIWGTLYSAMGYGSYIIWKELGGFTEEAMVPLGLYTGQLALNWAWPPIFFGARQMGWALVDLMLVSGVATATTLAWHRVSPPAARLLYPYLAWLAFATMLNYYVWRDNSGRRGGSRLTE

The target in experiment [14] is rat Thyrotropin Releasing Hormone Receptor (TRH), Trhr (gene 25570) (UniProt Q01717). As to the kind of experiment: NVS_GPCR_rTRH: NovaScreen (NVS) G Protein-Coupled Receptor Assay for rat Thyrotropin Releasing Hormone Receptor (TRH) (AID 2283329).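 Also: hit means lower bound tracer signal versus DMSO baseline.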 Put shortly:
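Cell-free radioligand binding on rat forebrain membranes; bound tracer measured by filter-based scintillation counting 4 hours after dosing. Loss of signal versus DMSO baseline indicates displacement; primary screen at 25 uM in duplicate, actives then run in concentration series.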

Experiment [15] deals with human Peripheral-type Benzodiazepine Receptor (PBR), TSPO (gene 706) (UniProt P30536). The experiment can be described thus: NVS_MP_hPBR: NovaScreen (NVS) Membrane Protein Assay for human Peripheral-type Benzodiazepine Receptor (PBR) (AID 2283331).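 Also: hits reduce radioligand binding relative to DMSO baseline.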 Put shortly:
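Cell-free binding to human colonic membrane preparations measured by filter-based scintillation counting after 1 h. Compounds first run at 25 uM in duplicate, then concentration series for actives; signal loss against DMSO baseline.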

SMILES strings stand for the structures. Several values for one entry are separate records, joined by “and”; a condition that tells them apart may be missing. Equal entries are not always repeated. Records with an inconclusive call do not appear. Activity calls are given as the source filed them. The calls were made as follows: active = hit-call score of the fitted dose curve at least 0.9, where 1 is the maximum; inconclusive = response in the unintended direction; inactive = score below 0.9.

human Peripheral-type Benzodiazepine Receptor (PBR), TSPO (gene 706), sequence (P30536 whole entry, looked up): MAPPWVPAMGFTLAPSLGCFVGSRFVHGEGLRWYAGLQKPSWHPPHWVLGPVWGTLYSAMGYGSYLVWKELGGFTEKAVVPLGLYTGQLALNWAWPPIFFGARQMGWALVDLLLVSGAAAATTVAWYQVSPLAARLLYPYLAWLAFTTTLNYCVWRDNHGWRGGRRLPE
Voltage-gated inwardly rectifying potassium channel KCNH2 (Homo sapiens), sequence (Q12809 whole entry, looked up): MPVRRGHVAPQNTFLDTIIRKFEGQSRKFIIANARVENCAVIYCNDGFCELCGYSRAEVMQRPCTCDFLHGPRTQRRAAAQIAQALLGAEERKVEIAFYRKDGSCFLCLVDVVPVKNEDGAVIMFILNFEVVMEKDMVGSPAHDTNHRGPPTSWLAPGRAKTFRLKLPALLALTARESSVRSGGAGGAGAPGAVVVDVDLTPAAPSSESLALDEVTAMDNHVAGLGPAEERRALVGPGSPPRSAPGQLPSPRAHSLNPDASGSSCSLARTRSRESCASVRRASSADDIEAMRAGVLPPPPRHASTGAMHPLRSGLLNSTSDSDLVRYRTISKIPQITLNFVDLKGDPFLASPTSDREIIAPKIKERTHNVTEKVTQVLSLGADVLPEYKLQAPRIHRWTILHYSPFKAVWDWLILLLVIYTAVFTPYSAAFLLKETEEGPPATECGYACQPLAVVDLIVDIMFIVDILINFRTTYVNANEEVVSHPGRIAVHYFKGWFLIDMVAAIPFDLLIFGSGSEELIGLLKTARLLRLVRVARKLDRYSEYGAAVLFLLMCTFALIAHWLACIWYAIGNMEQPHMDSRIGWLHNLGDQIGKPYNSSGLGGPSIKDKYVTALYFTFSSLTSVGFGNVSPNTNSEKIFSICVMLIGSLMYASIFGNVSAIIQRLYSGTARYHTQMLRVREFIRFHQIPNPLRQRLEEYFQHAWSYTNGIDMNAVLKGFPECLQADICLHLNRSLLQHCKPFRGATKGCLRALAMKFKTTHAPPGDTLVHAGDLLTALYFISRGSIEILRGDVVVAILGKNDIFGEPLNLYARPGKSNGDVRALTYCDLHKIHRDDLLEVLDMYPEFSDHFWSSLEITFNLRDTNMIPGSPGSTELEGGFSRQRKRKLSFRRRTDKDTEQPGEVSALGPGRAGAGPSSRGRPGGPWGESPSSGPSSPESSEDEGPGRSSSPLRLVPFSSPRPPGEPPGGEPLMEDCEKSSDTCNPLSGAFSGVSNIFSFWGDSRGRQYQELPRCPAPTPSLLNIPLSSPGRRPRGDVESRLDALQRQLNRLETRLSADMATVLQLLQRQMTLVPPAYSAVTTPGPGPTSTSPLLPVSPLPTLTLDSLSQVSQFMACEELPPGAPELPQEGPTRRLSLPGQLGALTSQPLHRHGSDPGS
rat Thyrotropin Releasing Hormone Receptor (TRH), Trhr (gene 25570), sequence (Q01717 whole entry, looked up): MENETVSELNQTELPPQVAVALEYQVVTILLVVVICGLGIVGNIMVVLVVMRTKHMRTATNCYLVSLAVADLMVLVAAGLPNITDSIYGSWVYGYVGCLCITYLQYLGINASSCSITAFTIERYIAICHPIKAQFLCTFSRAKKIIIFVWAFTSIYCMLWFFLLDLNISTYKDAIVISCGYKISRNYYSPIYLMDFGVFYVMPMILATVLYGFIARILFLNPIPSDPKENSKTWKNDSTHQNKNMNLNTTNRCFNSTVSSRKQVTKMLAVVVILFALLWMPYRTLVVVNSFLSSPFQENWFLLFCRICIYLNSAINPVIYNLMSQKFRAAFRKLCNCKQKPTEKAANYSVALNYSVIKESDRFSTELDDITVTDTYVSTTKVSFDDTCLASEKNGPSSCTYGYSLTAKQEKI
human Constitutive Androstane Receptor (CAR), NR1I3 (gene 9970), sequence (Q14994 whole entry, looked up): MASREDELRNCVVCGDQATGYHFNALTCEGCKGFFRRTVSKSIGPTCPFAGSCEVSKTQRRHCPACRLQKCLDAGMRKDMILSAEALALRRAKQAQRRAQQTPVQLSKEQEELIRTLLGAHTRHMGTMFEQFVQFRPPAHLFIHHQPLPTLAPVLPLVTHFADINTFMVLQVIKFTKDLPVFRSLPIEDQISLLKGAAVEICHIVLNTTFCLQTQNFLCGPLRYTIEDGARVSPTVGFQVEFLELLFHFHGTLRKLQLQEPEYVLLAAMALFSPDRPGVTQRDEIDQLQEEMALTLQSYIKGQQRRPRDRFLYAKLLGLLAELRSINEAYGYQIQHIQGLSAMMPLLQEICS

In the case of `Cn1sc(Cl)cc1=O`, the compound was called inactive in [1] and in experiment [2]. Turning to `C=C(C)C(=O)[O][Sn]([CH2]CCC)([CH2]CCC)[CH2]CCC`, the AC50 in [3] is 25 µM (active); with NCBI gene 100848466, 3.89 µM (active). Besides, the compound was classed as inactive in experiment [4] and in [5].

As to `CC(=O)[O][Hg][c]1ccccc1`, the half-maximal activity concentration (AC50) in [3] is 9.18 µM (active); in experiment [6], 15.7 µM (active); in experiment [7] it was 16.9 µM (active).

On to `O=C(O)C(F)(F)C(F)(F)C(F)(F)C(F)(F)C(F)(F)C(F)(F)C(F)(F)C(F)(F)C(F)(F)C(F)(F)F`, for which the outcome in experiment [8] was inactive. The AC50 with NCBI gene 100848466 is 23.1 µM (active). In the case of `CCOP(=S)(OCC)Oc1nc(Cl)c(Cl)cc1Cl`, the concentration at half-maximal activity (AC50) in experiment [9] is 9.12 µM (active). Further, in experiment [10], the result was inactive. Regarding `O=C1C2(Cl)C3(Cl)C4(Cl)C(Cl)(Cl)C5(Cl)C3(Cl)C1(Cl)C5(Cl)C24Cl` (stereo unspecified), the compound was classed as inactive in experiment [10].

In the case of `CCN1CCC2(CC1)COc1cc3c(cc12)N(C(=O)c1ccc(-c2ccc(-c4nnc(C)o4)cc2C)cc1)CC3`, in experiment [4], the compound was classed as inactive. In [11], the AC50 is 39.1 µM (active).

As to `CCC(=O)C(CC(C)N(C)C)(c1ccccc1)c1ccccc1` (stereo unspecified), in experiment [12], the AC50 was 18.1 µM (active). Regarding `CC12CC1(C)C(=O)N(c1cc(Cl)cc(Cl)c1)C2=O` (stereo unspecified), the AC50 was 17.1 nM (active) and 355 nM (active) in experiment [7]; 6.63 µM (active) and 1.03 µM (active) and 850 nM (active) in experiment [13]. Consider `ClCC(Cl)CCl`, for which the outcome (in experiment [14]; with NCBI gene 100848466) was inactive. As for `C[C@H]1CCCC(=O)CCC/C=C/c2cc(O)cc(O)c2C(=O)O1`, the compound was classed as inactive in [14]. For the same compound, the figures for the half-maximal activity concentration (AC50) in [15] and in experiment [13] were 1.66 µM (active) and 0.346 µM (active), respectively. As for `c1cc[c]([Hg][c]2ccccc2)cc1`, the AC50 in experiment [15] is 0.372 µM (active). On to `CCOP(=S)(OCC)Oc1ccc(S(C)=O)cc1` (stereo unspecified), for which, in experiment [13], the outcome was inactive. Take `O=[N+]([O-])c1ccc2c3c(cccc13)CC2`: the half-maximal activity concentration (AC50) in experiment [13] was 13.3 µM (active). On the same count and under the same terms, the figure for `O=C(Cc1ccccc1)c1ccccc1` is 9.94 µM (active). For the compound `C[C@]12CCC(=O)C[C@@H]1CC[C@@H]1[C@@H]2CC[C@]2(C)[C@@H](O)CC[C@@H]12`, in the experiment on NCBI gene 100848466, the call was inactive. As for `CC(C)(c1ccc(OCC2CO2)cc1)c1ccc(OCC2CO2)cc1` (stereo unspecified), the concentration at half-maximal activity (AC50) in experiment [15] is 7.73 µM (active); in [13] it was 4.31 µM (active).

Source of the values: PubChem BioAssay (EPA / NIEHS).
